Inconclusive results are not listed. Where a call stands in place of a potency, no number is given. Active and inactive are the calls of the source. Calls come from the whole dose curve; as a rule, active = well fitted inhibition curve with a large enough effect; inconclusive = small, poorly fitted or top-dose-only effect; inactive = flat fitted curve, though single readings scatter.
These molecules were tested against Calcium and integrin-binding protein 1 (Homo sapiens) (UniProt Q99828) (assay: Primary qHTS for Identification of Calcium Integrin Binding Protein 1 (CIB1) Competitor (AID 1508620;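 note: GST tagged CIB1 binding a fluorescein labelled alphaIIb integrin peptide tracer; top concentration of the series differs between compounds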)). Settings: CIB1-GST / FITC-alphaIIb peptide fluorescence polarization; series mostly up to 114 µM.
Sequence of Calcium and integrin-binding protein 1 (Homo sapiens) (Q99828 whole entry, looked up): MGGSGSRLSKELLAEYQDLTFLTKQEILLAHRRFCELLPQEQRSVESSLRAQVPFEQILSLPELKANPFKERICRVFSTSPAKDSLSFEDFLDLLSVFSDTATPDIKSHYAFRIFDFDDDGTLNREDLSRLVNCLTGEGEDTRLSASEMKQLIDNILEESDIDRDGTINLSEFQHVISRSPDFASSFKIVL
Method in brief: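 CIB1-GST (1 uM final) and compound incubated 15 min at room temperature before adding FITC-alphaIIb peptide tracer (100 nM final). Competition for binding read by fluorescence polarization (ex 480, em 540) after another 15 min at room temperature.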

Q: With CCn1cnc2c(Nc3cccc(Cl)c3)nc(C#N)nc21 as the molecule, how does the Potency read?
A: inactive

Q: COc1ccc(C2=Nn3c(nnc3-c3cccc(OC)c3)SC2)cc1 was tested. Which Potency did it give?
A: inactive

Q: How did the Potency turn out when O=C1CCc2cc(S(=O)(=O)Nc3cccc(-c4ccccc4)c3)ccc2N1 was run?
A: inactive

Q: How did the Potency turn out when COc1ccc(C2=Nn3c(nnc3-c3ccccc3Cl)SC2)cc1OC1CCCC1 was run?
A: inactive

Q: How did the Potency turn out when Cc1ccc(OCCn2c(CCNC(=O)Cc3cc(F)ccc3F)nc3ccccc32)cc1 was run?
A: inactive

Q: Cc1cc(NC(=O)Nc2nnc(-c3cccnc3)s2)ccc1Cl was tested. Which Potency did it give?
A: inactive

Q: With Cc1ccccc1-c1csc2ncnc(Sc3nnnn3C)c12 as the molecule, how does the Potency read?
A: inactive

Q: For O=c1c2ccc([N+](=O)[O-])cc2nc2sc(Nc3ccc4c(c3)CCC4)nn12, which Potency is on record?
A: inactive

Q: How did the Potency turn out when CC(=O)Nc1sc2c(c1-c1ccc(-c3nn[nH]n3)cc1)CCNC2 was run?
A: inactive

Q: How did the Potency turn out when O=C(O)c1ccc(S(=O)(=O)N[C@H](Cc2ccccc2)C(=O)O)cc1 was run?
A: inactive

Q: How did the Potency turn out when CC(=O)c1ccc(-c2ccc3ncnc(NCc4ccc(C)o4)c3c2)o1 was run?
A: inactive

Q: How did the Potency turn out when Cc1cc(C)nc(NC(=S)N2CCN(c3nc4ccccc4o3)CC2)c1 was run?
A: inactive

Q: With CCOc1ccc(CCNC(=O)c2cc3ccccc3n2Cc2cc(C)cc(C)n2)cc1OCC as the molecule, how does the Potency read?
A: inactive

Q: Which Potency does the source give for COC(=O)C1CCc2sc(NC(=O)Cc3ccccc3)c(C(=O)Nc3ccc(Cl)cc3)c21 (stereo not given) here?
A: inactive

Q: Cc1cc(C(=O)Nc2ccc(NC(=O)Cc3ccc(Cl)c(Cl)c3)cc2)no1 was tested. Which Potency did it give?
A: inactive

Q: For c1cncc(CNc2ncnc3ccc(-c4ccc5c(c4)OCO5)cc23)c1, which Potency is on record?
A: inactive

Q: COc1ccc(C2Nc3cccc(OC)c3C(=O)N2Cc2ccco2)cc1COc1c(C)cc(NC(C)=O)cc1C (stereo not given) was tested. Which Potency did it give?
A: inactive

Q: How did the Potency turn out when Cc1csc(CNc2ncnc3ccc(-c4ccc5c(ccn5C)c4)cc23)c1 was run?
A: inactive

Q: How did the Potency turn out when COc1ccc(-c2nnc3n2N=C(c2cc(OC)ccc2OC)CS3)cc1 was run?
A: inactive

Q: For Cc1cccc(CNc2ncnc3ccc(-c4ccc5c(ccn5C)c4)cc23)c1, which Potency is on record?
A: inactive

Q: CC(=O)c1cccc(-c2csc(N3CCC(C(N)=O)CC3)n2)c1 was tested. Which Potency did it give?
A: inactive

Q: For COc1cccc(-n2cnc3cc(C(=O)N4CCCCC4)ccc32)c1, which Potency is on record?
A: inactive

Q: Which Potency does the source give for Cc1cc2c(s1)c1cnn(Cc3c(Cl)cccc3Cl)c(=O)c1n2C here?
A: inactive

Q: Which Potency does the source give for O=C(N1CCc2ccc(S(=O)(=O)N3CCN(S(=O)(=O)c4ccc5c(c4)OCCO5)CC3)cc2C1)C(F)(F)F here?
A: inactive

Q: How did the Potency turn out when Fc1ccccc1-c1ccc(Nc2nc(-c3ccncc3)nc3ccccc23)cc1F was run?
A: inactive

Q: For Cc1ccc(N2CCC(CNc3nc(-c4ccccc4C(C)C)ncc3F)CC2)cn1, which Potency is on record?
A: inactive

Q: O=C(Nc1ncc(Cc2ccc(C(F)(F)F)cc2)s1)c1cnc(-c2ccccc2)s1 was tested. Which Potency did it give?
A: inactive

Q: Which Potency does the source give for Cc1ccc(OCCn2c(CCNC(=O)c3ccc(F)cc3F)nc3ccccc32)cc1 here?
A: inactive

Q: Which Potency does the source give for Cc1cc(C)nc(NC(=S)N2CCN(c3ncccc3Cl)CC2)c1 here?
A: inactive

Q: For Clc1ccc(CSc2nc3ncc(Br)cc3[nH]2)cc1Cl, which Potency is on record?
A: inactive

Q: Which Potency does the source give for O=C1c2ccccc2C(=O)N1c1cccc2cccnc12 here?
A: inactive

Q: For CC(=O)Nc1sc2c(c1-c1nc(-c3ccccc3)cs1)CCN(C(C)C)C2, which Potency is on record?
A: inactive

Q: O=C(Nc1ccc(-c2nc3ccccc3[nH]2)cc1)c1ccncc1 was tested. Which Potency did it give?
A: inactive

Q: Which Potency does the source give for CN1CCc2sc(NC(=O)Cc3ccccc3)c(C(=O)Nc3ccc(Cl)cc3)c2C1 here?
A: inactive

Q: Cn1c2cc(B(O)O)sc2c2cnn(Cc3ccc(F)cc3F)c(=O)c21 was tested. Which Potency did it give?
A: inactive

Q: How did the Potency turn out when Cc1cc2c(s1)c1cnn(Cc3ccc(Br)cc3)c(=O)c1n2C was run?
A: inactive

Q: COCCNc1cc2c(cc1[S+](=O)([O-])Nc1ccc(C)c(C)c1)CCC(=O)N2 was tested. Which Potency did it give?
A: inactive

Q: COc1ccc2nc(-c3cccc(F)c3)sc2c1 was tested. Which Potency did it give?
A: inactive

Q: Which Potency does the source give for Fc1ccc(-c2ccc(Nc3nc(-c4ccncc4)nc4ccccc34)cc2F)c(Cl)c1 here?
A: inactive

Q: With O=C(NC(c1ccco1)c1cc(Cl)c2cccnc2c1O)c1ccc(F)c(F)c1 (stereo not given) as the molecule, how does the Potency read?
A: inactive

Reference: PubChem BioAssay (NCATS)
